Data reported in PubChem BioAssay (Tox21).
Inconclusive results are not listed. A call without a number means that no potency is given here. The source made the active and inactive calls. Unless noted, the call rests on the fitted dose curve.

Assays:
[1] = Nuclear factor erythroid 2-related factor 2/antioxidant responsive element (Nrf2/ARE) small molecule agonists: qHTS cell viability counter screen in human keratinocytes (AID 1919968; active means well fitted curve in the direction sought with a large enough effect in the repeat runs; an effect the other way counts as inactive or inconclusive; further: nearly all actives have a fitted effect of over 55% in size)
Method in brief: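 HaCaT ARE reporter line, 1,500 cells/well; 5 h settle, 37 C/5% CO2; cpd in DMSO pinned; 23 h exposure; CellTiter-Fluor, 1 h; fluorescence.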

[2] = Nuclear factor erythroid 2-related factor 2/antioxidant responsive element (Nrf2/ARE) small molecule agonists: luciferase reporter gene qHTS assay in human keratinocytes (AID 1919969); further: nearly all actives have a fitted effect of over 35% in size
[3] = target: Gonadotropin-releasing hormone receptor (Homo sapiens) (UniProt P30968); experiment: Human gonadotropin-releasing hormone receptor (GnRHR) small molecule agonists, calcium flux assay in GnRHR-HEK293 cells (AID 1920063); further: nearly all actives have a fitted effect of over 35% in size
Method in brief: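 GnRHR-HEK293, 1500 cells/well, 18 h 37 C/5% CO2; Ca dye 1 h 37 C; cpd pinned (DMSO), agonist mode; kinetic FL 480/540, 3 min, 1 s reads; 15 conc, n=3.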

[4] = target: KiSS-1 receptor (Homo sapiens) (UniProt Q969F8); experiment: Human kisspeptin (KISS1R) small molecule agonists, calcium flux assay in KISS1R-HEK293 cells (AID 1920064; active means well fitted curve in the direction sought with a large enough effect in the repeat runs; an effect the other way counts as inactive or inconclusive)
Method in brief: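 Stable human KISS1R HEK293 line; 18 h plating, 37 C/5% CO2; calcium dye 1 h 37 C; compound pin transfer; kinetic fluorescence Ex/Em 480/540, 3 min.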

[5] = G protein-coupled receptor (GPCR) small molecule agonists, calcium flux assay: HEK293 wild type cell line counter screen (AID 1920065)
Method in brief: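 Kinetic fluorescence at Ex/Em 480/540, recorded every second over 3 min, served as the read-out after compound addition. Each compound was tested at 15 concentrations in triplicate on cells pre-loaded with calcium dye for 1 h.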

[6] = p53 small molecule agonists, cell-based qHTS assay with human liver microsomes (AID 1963577)
Method in brief: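 Compounds act here after metabolic activation: human liver microsomes and NADPH, both at 0.5 mg/mL final, were co-added to p53RE-bla cells. Incubation ran 16 h at 37 C, followed by LiveBLAzer detection.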

[7] = p53 small molecule agonists, cell-based qHTS assay with rat liver microsomes (AID 1963578)
Method in brief: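 Read-out is beta-lactamase reporter fluorescence (LiveBLAzer, 2 h, room temperature, dark) in p53RE-bla cells treated 16 h at 37 C with compound, rat liver microsomes and NADPH, both 0.5 mg/mL final.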

[8] = p53 small molecule agonists, cell-based qHTS assay with human liver microsomes: qHTS cell viability counter screen (AID 1963579); further: nearly all actives have a fitted effect of over 45% in size
Method in brief: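 Cells carrying the p53 response-element beta-lactamase reporter are treated for 16 h at 37 C with test compounds in the presence of human liver microsomes and NADPH (both 0.5 mg/mL final); ATP-based CellTiter-Glo luminescence then reports viability.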

[9] = p53 small molecule agonists, cell-based qHTS assay with rat liver microsomes: qHTS cell viability counter screen (AID 1963580); further: nearly all actives have a fitted effect of over 45% in size
Method in brief: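 In HCT-116 cells carrying a p53 response element-bla reporter, compounds were metabolically activated in situ by rat liver microsomes with NADPH over 16 h. Cell ATP content then served as the cytotoxicity measure.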

[10] = p53 small molecule agonists, cell-based qHTS assay: qHTS cell viability counter screen (AID 1963581); further: nearly all actives have a fitted effect of over 45% in size
Method in brief: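 HCT-116 p53RE-bla cells, 4,000/well, plated 5 h before compound pin transfer; 16 h at 37 C; bla substrate 2 h RT; then CellTiter-Glo, 30 min RT, luminescence.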

[11] = p53 small molecule agonists, cell-based qHTS assay (AID 1963582; active means well fitted activation curve with a large enough effect in the signal ratio in the repeat runs, not every such curve was filed as active; the % refers to the signal ratio)
Method in brief: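 Reporter line: p53RE-bla. Pre-incubation 5 h, 37 C, 5% CO2; compound (DMSO, pin tool) 16 h, 37 C; B/G FRET substrate 2 h RT; fluorescence intensity read.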

[12] = target: 5-hydroxytryptamine receptor 2A (Homo sapiens) (UniProt P28223); experiment: 5-hydroxytryptamine receptor 2A (HTR2A) small molecule antagonists, cell-based qHTS assay (AID 1963586); further: nearly all actives have a fitted effect of over 45% in size
Method in brief: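 Antagonist-mode intracellular calcium assay: DOI (4 nM) added after 5 min compound pre-incubation at room temperature to dye-loaded HTR2A-CHO cells. Fluorescence followed for 3 min, sampled every second.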

[13] = target: 5-hydroxytryptamine receptor 2A (Homo sapiens) (UniProt P28223); experiment: 5-hydroxytryptamine receptor 2A (HTR2A) small molecule agonists, cell-based qHTS assay (AID 1963587); further: nearly all actives have a fitted effect of over 30% in size
Method in brief: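 HTR2A-CHO cells, plated 18 h at 37 C/5% CO2, dye-loaded 1 h at 37 C; compounds in DMSO added by pin tool (agonist mode). Intracellular calcium flux read as kinetic fluorescence on FDSS over 2 min at 1 s intervals.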

[14] = target: Muscarinic acetylcholine receptor M1 (Homo sapiens) (UniProt P11229); experiment: Cholinergic receptor muscarinic 1 (CHRM1) small molecule antagonists, cell-based qHTS assay (AID 1963588); further: nearly all actives have a fitted effect of over 40% in size; further: potency means the concentration at half of the fitted maximal effect
Method in brief: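 CHRM1-CHO calcium-flux assay, antagonist mode. Cells were seeded 18 h, dye-loaded 1 h at 37 C and given compound for 5 min at RT, then acetylcholine was added at 50nM. FDSS fluorescence was read 3 min; 15 concentrations, three runs.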

[15] = target: Muscarinic acetylcholine receptor M1 (Homo sapiens) (UniProt P11229); experiment: Cholinergic receptor muscarinic 1 (CHRM1) small molecule agonists, cell-based qHTS assay (AID 1963589); further: nearly all actives have a fitted effect of over 35% in size
Method in brief: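 Human M1 in stable CHO line; 18 h plating, 1 h dye load 37 C; cpd added (agonist mode); Ca2+ fluorescence kinetic read, 1 s intervals; 15 conc, 3 runs.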

[16] = cAMP Responsive Elements (CRE) small molecule agonists, cell-based qHTS assay (AID 1963590)
Method in brief: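 HEK 293T CRE-bla, 2,000 cells/well, 18 h preincubation 37 C/5% CO2; cpds (DMSO) pinned, 3 h; LiveBLAzer B/G FRET substrate, 2 h RT.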

[17] = cAMP Responsive Elements (CRE) small molecule antagonists, cell-based qHTS assay (AID 1963591; active means well fitted inhibition curve with a large enough effect in the signal ratio in the repeat runs, not every such curve was filed as active; the % refers to the signal ratio)
Method in brief: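 Beta-lactamase reporter read by FRET substrate (LiveBLAzer B/G) after 2 h at room temperature. CRE-bla HEK293T cells had received compound plus 0.25 uM (final) NKH477 for 3 h at 37 °C.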

[18] = target: D(2) dopamine receptor (Homo sapiens) (UniProt P14416); experiment: Dopamine D2 receptor (DRD2) small molecule antagonists, cell-based qHTS assay (AID 1963595; active means well fitted inhibition curve with a large enough effect in the signal ratio in the repeat runs, with a control signal flat; the % refers to the signal ratio)
Method in brief: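 In this cell-based antagonist screen, compounds act for 10 min at room temperature before a 30 min challenge with 12 nM quinpirole and 200 nM NKH477. cAMP is quantified by HTRF competition in DRD2-HEK293 cells containing 0.1 mM Ro20-1724.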

[19] = target: Beta-2 adrenergic receptor (Homo sapiens) (UniProt P07550); experiment: Adrenergic beta2 receptor (ADRB2) small molecule antagonists, cell-based qHTS assay (AID 1963592); further: series mostly up to about 92 µM; nearly all actives have a fitted effect of over 50% in size
Method in brief: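 Cells (CHO, stable ADRB2 overexpression) incubated 18-20hr at 37C; compounds added from DMSO; agonist mix (1nM isoproterenol, 100uM IBMX, 25uM Ro-20-1724) added; 0.5hr RT; d2-cAMP and anti-cAMP-cryptate added; 1hr RT; 665/615 nm read.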

[20] = target: D(2) dopamine receptor (Homo sapiens) (UniProt P14416); experiment: Dopamine D2 receptor (DRD2) small molecule agonists, cell-based qHTS assay (AID 1963594); further: nearly all actives have a fitted effect of over 35% in size
Method in brief: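 HEK293 cells stably expressing DRD2 were cultured 24 h at 37 C, then given Ro20-1724 (0.1 mM final) and compounds for 10 min at room temperature. NKH477 (200nM) was then added for 30 min. cAMP was read by HTRF.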

Chain of 5-hydroxytryptamine receptor 2A (Homo sapiens) (P28223 whole entry, looked up): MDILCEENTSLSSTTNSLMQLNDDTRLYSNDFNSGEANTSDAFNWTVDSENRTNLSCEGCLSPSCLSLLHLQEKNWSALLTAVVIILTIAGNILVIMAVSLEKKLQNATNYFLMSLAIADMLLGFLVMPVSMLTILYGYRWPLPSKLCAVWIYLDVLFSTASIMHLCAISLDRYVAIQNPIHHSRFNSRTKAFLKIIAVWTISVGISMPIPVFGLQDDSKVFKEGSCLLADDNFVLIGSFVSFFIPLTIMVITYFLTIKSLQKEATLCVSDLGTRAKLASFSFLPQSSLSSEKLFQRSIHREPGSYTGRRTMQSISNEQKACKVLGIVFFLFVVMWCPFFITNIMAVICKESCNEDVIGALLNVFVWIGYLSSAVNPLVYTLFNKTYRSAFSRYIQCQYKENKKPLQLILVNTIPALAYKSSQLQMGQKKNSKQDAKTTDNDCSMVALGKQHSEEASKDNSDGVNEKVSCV
Chain of Beta-2 adrenergic receptor (Homo sapiens) (P07550 whole entry, looked up): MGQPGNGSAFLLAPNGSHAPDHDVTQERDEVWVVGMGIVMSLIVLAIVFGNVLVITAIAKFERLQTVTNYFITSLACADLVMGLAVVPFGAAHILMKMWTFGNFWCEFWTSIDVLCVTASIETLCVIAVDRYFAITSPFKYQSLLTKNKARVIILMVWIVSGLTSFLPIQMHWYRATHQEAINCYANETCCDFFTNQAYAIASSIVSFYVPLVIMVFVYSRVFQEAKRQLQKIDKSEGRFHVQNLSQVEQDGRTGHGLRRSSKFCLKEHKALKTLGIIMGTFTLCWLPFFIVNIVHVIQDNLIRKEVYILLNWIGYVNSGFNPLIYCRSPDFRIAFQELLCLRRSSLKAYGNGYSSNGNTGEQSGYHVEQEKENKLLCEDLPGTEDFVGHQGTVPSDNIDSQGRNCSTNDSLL
Chain of Muscarinic acetylcholine receptor M1 (Homo sapiens) (P11229 whole entry, looked up): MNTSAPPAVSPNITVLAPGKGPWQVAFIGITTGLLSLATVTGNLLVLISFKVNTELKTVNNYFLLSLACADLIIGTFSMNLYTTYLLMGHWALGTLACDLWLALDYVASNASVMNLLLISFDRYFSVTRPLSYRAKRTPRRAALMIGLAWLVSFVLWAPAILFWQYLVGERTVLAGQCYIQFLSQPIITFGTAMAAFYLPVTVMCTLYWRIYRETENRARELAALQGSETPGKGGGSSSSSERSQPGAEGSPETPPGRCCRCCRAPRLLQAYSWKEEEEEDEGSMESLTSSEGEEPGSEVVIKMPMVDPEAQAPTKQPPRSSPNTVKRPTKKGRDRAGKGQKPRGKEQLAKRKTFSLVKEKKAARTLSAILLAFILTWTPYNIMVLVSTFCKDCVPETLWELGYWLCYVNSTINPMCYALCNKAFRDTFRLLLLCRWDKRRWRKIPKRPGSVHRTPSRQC
Chain of Gonadotropin-releasing hormone receptor (Homo sapiens) (P30968 whole entry, looked up): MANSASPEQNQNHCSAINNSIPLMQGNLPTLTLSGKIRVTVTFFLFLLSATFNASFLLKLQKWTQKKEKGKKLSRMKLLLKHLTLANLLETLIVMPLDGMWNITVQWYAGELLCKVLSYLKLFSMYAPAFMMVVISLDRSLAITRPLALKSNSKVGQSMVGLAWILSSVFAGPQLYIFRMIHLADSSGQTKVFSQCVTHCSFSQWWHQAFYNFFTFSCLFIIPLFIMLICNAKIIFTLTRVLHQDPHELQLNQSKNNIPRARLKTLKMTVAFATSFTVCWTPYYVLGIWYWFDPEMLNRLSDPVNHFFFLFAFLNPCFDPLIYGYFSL
Chain of KiSS-1 receptor (Homo sapiens) (Q969F8 whole entry, looked up): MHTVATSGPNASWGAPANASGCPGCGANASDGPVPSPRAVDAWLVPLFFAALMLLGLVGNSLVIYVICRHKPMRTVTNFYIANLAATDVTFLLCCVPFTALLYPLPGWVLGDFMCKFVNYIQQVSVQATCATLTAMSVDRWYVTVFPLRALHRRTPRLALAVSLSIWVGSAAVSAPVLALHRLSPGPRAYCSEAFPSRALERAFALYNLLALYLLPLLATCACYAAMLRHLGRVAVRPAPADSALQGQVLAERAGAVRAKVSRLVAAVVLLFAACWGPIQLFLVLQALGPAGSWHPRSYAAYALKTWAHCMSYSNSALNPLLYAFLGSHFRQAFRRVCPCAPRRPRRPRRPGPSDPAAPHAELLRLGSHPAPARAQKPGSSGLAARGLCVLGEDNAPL
Chain of D(2) dopamine receptor (Homo sapiens) (P14416 whole entry, looked up): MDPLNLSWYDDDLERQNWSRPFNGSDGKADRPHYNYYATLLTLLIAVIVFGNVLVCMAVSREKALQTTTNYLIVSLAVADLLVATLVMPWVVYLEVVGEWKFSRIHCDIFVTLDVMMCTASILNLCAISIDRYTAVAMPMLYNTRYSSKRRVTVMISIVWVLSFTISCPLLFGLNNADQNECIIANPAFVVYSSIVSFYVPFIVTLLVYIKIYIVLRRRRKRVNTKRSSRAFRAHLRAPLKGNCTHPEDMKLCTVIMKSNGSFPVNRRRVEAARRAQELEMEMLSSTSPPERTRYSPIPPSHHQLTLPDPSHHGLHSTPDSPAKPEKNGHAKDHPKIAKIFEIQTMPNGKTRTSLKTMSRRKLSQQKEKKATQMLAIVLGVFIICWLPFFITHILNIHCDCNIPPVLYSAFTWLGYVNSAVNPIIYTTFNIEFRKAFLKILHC

| Structure (SMILES) | Potency [1] | Potency [2] | Potency [3] | outcome [4] | outcome [5] | Potency [6] | Potency [7] | Potency [8] | Potency [9] | Potency [10] | Potency [11] | Potency [12] | Potency [13] | Potency [14] | Potency [15] | Potency [16] | Potency [17] | Potency [18] | Potency [19] | Potency [20] |
| --- | --- | --- | --- | --- | --- | --- | --- | --- | --- | --- | --- | --- | --- | --- | --- | --- | --- | --- | --- | --- |
| NC(CO)C(=O)NNCc1ccc(O)c(O)c1O (stereo not drawn) | inactive | inactive | inactive | inactive | inactive | inactive | inactive | inactive | inactive | inactive | inactive | inactive | inactive | inactive | inactive | inactive | inactive | inactive | – | – |
| CC(=O)c1cccnc1 | inactive | inactive | inactive | inactive | inactive | inactive | inactive | inactive | inactive | inactive | inactive | inactive | inactive | inactive | inactive | inactive | – | inactive | inactive | inactive |
| OCC(O)c1ccccc1 (stereo not drawn) | inactive | inactive | inactive | inactive | inactive | inactive | inactive | inactive | inactive | inactive | inactive | inactive | inactive | inactive | inactive | inactive | – | inactive | inactive | – |
| CCCC(=O)C(=O)O | inactive | inactive | inactive | inactive | inactive | inactive | inactive | inactive | inactive | inactive | inactive | inactive | inactive | 10.6 µM (active) | inactive | inactive | inactive | inactive | – | inactive |
| CC(C)(Oc1ccc(Cl)cc1)C(=O)OCCCOC(=O)C(C)(C)Oc1ccc(Cl)cc1 | inactive | inactive | inactive | inactive | inactive | inactive | inactive | inactive | inactive | inactive | inactive | inactive | inactive | inactive | inactive | inactive | – | – | inactive | inactive |
| CC(COC(C)(C)C)OCCCO (stereo not drawn) | inactive | inactive | inactive | inactive | inactive | inactive | inactive | inactive | inactive | inactive | inactive | inactive | inactive | inactive | inactive | inactive | – | inactive | inactive | inactive |
| Nc1nc(N)c(-c2ccccc2)s1 | inactive | inactive | inactive | inactive | inactive | inactive | inactive | inactive | inactive | inactive | inactive | inactive | inactive | inactive | inactive | inactive | – | inactive | inactive | – |
| C/C(=N/NC(=O)c1ccncc1)C(=O)O | inactive | inactive | inactive | inactive | inactive | inactive | inactive | inactive | inactive | inactive | inactive | inactive | inactive | inactive | inactive | inactive | – | inactive | inactive | inactive |
| C=C(C)C(=O)OCC(O)CO (stereo not drawn) | inactive | inactive | inactive | inactive | inactive | inactive | inactive | inactive | inactive | inactive | inactive | inactive | inactive | inactive | inactive | inactive | – | inactive | inactive | inactive |
| Cc1c(Cl)cccc1[N+](=O)[O-] | inactive | inactive | inactive | inactive | inactive | inactive | inactive | inactive | inactive | inactive | inactive | inactive | inactive | inactive | inactive | inactive | inactive | inactive | – | inactive |
| Clc1cc(Cl)nc(Cl)n1 | inactive | inactive | inactive | inactive | inactive | inactive | inactive | inactive | inactive | inactive | inactive | inactive | inactive | inactive | inactive | inactive | inactive | inactive | – | – |
| CCCC(C)C(=O)OCC (stereo not drawn) | inactive | inactive | inactive | inactive | inactive | inactive | inactive | inactive | inactive | inactive | inactive | inactive | inactive | inactive | inactive | inactive | inactive | – | – | inactive |
| O=[N+]([O-])c1ccc(CO)cc1 | inactive | inactive | inactive | inactive | inactive | inactive | inactive | inactive | inactive | inactive | inactive | inactive | inactive | inactive | inactive | inactive | inactive | – | – | inactive |
| COc1ccc(NS(=O)(=O)c2ccc(N)cc2)nn1 | inactive | inactive | inactive | inactive | inactive | inactive | inactive | inactive | inactive | inactive | inactive | inactive | inactive | inactive | inactive | inactive | – | inactive | inactive | inactive |
| COc1ccc2nc(SCc3ncc(C)c(OC)c3C)[nH]c2c1 | inactive | inactive | inactive | inactive | inactive | inactive | inactive | inactive | inactive | inactive | inactive | inactive | inactive | inactive | inactive | inactive | – | inactive | inactive | inactive |
| C/C=C(\C)C#N | inactive | inactive | inactive | inactive | inactive | inactive | inactive | inactive | inactive | inactive | inactive | inactive | inactive | inactive | inactive | inactive | inactive | inactive | inactive | – |
| CN(C)C(=O)Nc1ccc(Oc2ccc(Cl)cc2)cc1 | inactive | inactive | inactive | inactive | inactive | inactive | inactive | inactive | inactive | inactive | inactive | inactive | inactive | inactive | inactive | inactive | inactive | inactive | – | inactive |
| O=C(O)c1c(Cl)cccc1Cl | inactive | inactive | inactive | inactive | inactive | inactive | inactive | inactive | inactive | inactive | inactive | inactive | inactive | inactive | inactive | inactive | – | inactive | inactive | inactive |
| O=C(c1ccccc1)c1cccc(O)c1 | inactive | inactive | inactive | inactive | inactive | inactive | inactive | inactive | inactive | inactive | inactive | inactive | inactive | inactive | inactive | inactive | – | inactive | inactive | inactive |
| Cc1ccc(O)cn1 | inactive | inactive | inactive | inactive | inactive | inactive | inactive | inactive | inactive | inactive | inactive | inactive | inactive | inactive | inactive | – | inactive | inactive | inactive | inactive |
